Most compounds without a hit are left out; they make up all but 6.8% or so of the library.
C diff HTS: blocks growth of Clostridium difficile | hit rate 0.25% among 86,000 | Clostridium difficile clinical isolate growth, OD600, 24 h; hits give low values | growth activity, negative = inhibition, % at 16 µg/mL (by protocol);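 active = mean growth activity at or below -80% and every replicate also at or below -80%; inconclusive = mean at or below -80% but some replicate above -80%; inactive = mean growth activity above -80%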
Pf Dd2 inh: inhibitors of Plasmodium falciparum Dd2 growth. activity change, % at 10 µM. P. falciparum Dd2 growth, SYBR Green, 72 h; hits give low values. hit rate 2.3% among 94,000; in the data active = activity change below about -80%; inconclusive = no clear call, values can overlap the other calls
T cruzi growth-1: blocks T. cruzi growth in NIH3T3 culture | hit rate 5.9% among 77,000 | inhibition, % at 8.34 µM | AID 624255 | T. cruzi beta-gal in NIH3T3, GalScreen luminescence, 90 h;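 active = mean inhibition above about 93%, with at least 55% of replicates each passing it, limit read from the data, passing the limit was not always enough; inconclusive = only one of those two conditions holds; inactive = neither condition holds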
T cruzi growth-2: inhibitors of T. cruzi proliferation; shares compounds with T cruzi growth-1; AID 651739; hit rate 72% among 5,600; T. cruzi beta-gal in NIH3T3, GalScreen luminescence, 90 h; inhibition, % at 8.35 µM;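 active = mean replicate inhibition above about 95% and at least 55% of replicates individually reaching it, limit read from the data; inconclusive = only one of the two criteria is met; inactive = neither criterion is met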
T cruzi growth-3: Trypanosoma cruzi proliferation inhibition; T. cruzi beta-gal in NIH3T3, GalScreen luminescence, 90 h; shares compounds with T cruzi growth-1; AID 651740; hit rate 21% among 5,600; inhibition, % at 2.09 µM;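 active = mean inhibition above about 95%, with at least 55% of replicates also reaching it, limit read from the data; inconclusive = meets just one of the two conditions; inactive = meets neither condition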
3T3 cytotox: cytotoxicity in mouse NIH/3T3 fibroblasts | shares compounds with T cruzi growth-1 | cytotoxicity (signal decrease), % at 8.35 µM | hit rate 14% among 5,600 | NIH/3T3 viability, CellTiter-Glo ATP luminescence, 90 h;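 active = mean signal decrease across replicates above about 35% based on untreated-well scatter, with enough replicates individually passing, limit read from the data; inconclusive = no rule stated though some were filed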
3T3 cytotox 2: cytotoxicity in mouse NIH/3T3 fibroblasts; shares compounds with T cruzi growth-1; NIH/3T3 viability, CellTiter-Glo ATP luminescence, 90 h; hit rate 56% among 5,600; inhibition, % at 24.9 µM;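 active = mean loss of cell viability signal at or above a set limit, and enough replicates individually reaching it; inconclusive = meets only the mean limit or only the replicate share; inactive = meets neither condition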
A number is an active result; n = inactive; u = inconclusive; x = not tested or not shown.

SMILES | C diff HTS | Pf Dd2 inh | T cruzi growth-1 | T cruzi growth-2 | T cruzi growth-3 | 3T3 cytotox | 3T3 cytotox 2
C[C@@H]1CCCCO[C@@H](CN(C)Cc2ccccc2)[C@@H](C)CN([C@H](C)CO)C(=O)c2cc(NS(=O)(=O)c3ccccc3)ccc2O1 | x | n | n | x | x | x | x
CC(C)CC#Cc1ccc2c(c1)O[C@@H](CN(C)C(=O)Nc1ccccc1F)[C@H](C)CN([C@H](C)CO)S2(=O)=O | n | n | 115 | 109 | n | n | 78
COc1cccc(CN(C)C[C@H]2OCc3ccccc3-c3ccccc3C(=O)N([C@@H](C)CO)C[C@H]2C)c1 | n | n | u | n | n | n | n
O=C(N[C@@H]1CC[C@H](CCNC(=O)C2CC2)O[C@H]1CO)c1ccncc1 | n | x | x | x | x | x | x
C[C@H](CO)N1C[C@H](C)[C@H](CN(C)Cc2cccnc2)Oc2cc(Br)ccc2S1(=O)=O | n | n | x | x | x | x | x
C[C@@H]1CN([C@H](C)CO)C(=O)c2cc(NC(=O)Nc3ccc4c(c3)OCO4)ccc2O[C@@H](C)CCCCO[C@@H]1CN(C)C(=O)NC1CCCCC1 | n | n | n | x | x | x | x
Cc1ccc(S(=O)(=O)Nc2ccc3c(c2)C(=O)N([C@H](C)CO)C[C@@H](C)[C@H](CN(C)S(=O)(=O)c2ccc(C)cc2)O3)cc1 | n | n | n | x | x | x | x
Cc1ccc(S(=O)(=O)N(C)C[C@@H]2Oc3ncc(-c4cccc(C(F)(F)F)c4)cc3C(=O)N([C@H](C)CO)C[C@@H]2C)cc1 | n | n | 126 | 106 | n | 48 | 43
C[C@H]1CN([C@@H](C)CO)C(=O)c2cc(-c3cccnc3)cnc2O[C@@H]1CN(C)C(=O)Nc1ccc2c(c1)OCO2 | n | n | n | x | x | x | x
OC[C@@H]1Nc2ccc(C#Cc3ccccc3)cc2[C@@H]2[C@H]1CCN2Cc1nccs1 | n | n | x | x | x | x | x
C[C@H]1CCCCO[C@@H](CN(C)Cc2ccccc2)[C@@H](C)CN([C@@H](C)CO)C(=O)c2cc(NS(=O)(=O)c3ccc(Cl)cc3)ccc2O1 | n | n | 110 | 100 | n | n | 103
C[C@H]1CCCCO[C@H](CN(C)Cc2ccc(Cl)c(Cl)c2)[C@@H](C)CN([C@@H](C)CO)C(=O)c2cc(NC(=O)Nc3ccccc3)ccc2O1 | n | n | n | x | x | x | x
Cc1noc(C)c1NC(=O)N(C)C[C@@H]1Oc2c(NS(C)(=O)=O)cccc2C(=O)N([C@@H](C)CO)C[C@H]1C | n | n | n | x | x | x | x
C[C@@H]1CN([C@@H](C)CO)C(=O)c2cc(NS(=O)(=O)c3cn(C)cn3)ccc2O[C@@H](C)CCCCO[C@H]1CN(C)C(=O)c1ccccc1 | x | n | n | x | x | x | x
C[C@H](CO)N1C[C@H](C)[C@@H](CN(C)Cc2ccc3c(c2)OCO3)Oc2cc(C#CCN(C)C)ccc2S1(=O)=O | n | n | 103 | 110 | n | u | 105
C[C@@H]1CN([C@H](C)CO)C(=O)c2cccc(NC(=O)c3ccc(-c4nccs4)cc3)c2O[C@@H]1CN(C)Cc1ccc(-c2ccccc2)cc1 | n | n | n | x | x | x | x
C[C@H](CO)N1C[C@H](C)[C@H](CN(C)S(C)(=O)=O)OCCCC[C@H](C)Oc2ccc(NC(=O)Nc3ccc(C(F)(F)F)cc3)cc2C1=O | n | n | n | x | x | x | x
CCc1cnc(N2[C@@H](C#N)[C@@H](c3ccc(C4=CCCCC4)cc3)[C@@H]2CO)s1 | n | n | 100 | 96 | n | u | 60
C[C@@H]1CCCCO[C@@H](CN(C)Cc2ccccc2)[C@H](C)CN([C@@H](C)CO)C(=O)c2cc(NC(=O)Cc3ccccc3)ccc2O1 | n | n | x | x | x | x | x
Cc1ccc(S(=O)(=O)N(C)C[C@@H]2OCCCC[C@H](C)Oc3ccc(NS(=O)(=O)c4ccc(Cl)cc4)cc3C(=O)N([C@@H](C)CO)C[C@H]2C)cc1 | n | n | 106.3 | 102.5 | n | n | n
CCC(=O)N1CC[C@@H]2[C@H]1c1cc(-c3ccc(OC)cc3)ccc1N(C)[C@H]2CO | n | n | n | x | x | x | x
CC(=O)N(C)C[C@H]1Oc2cc(-c3ccccc3F)ccc2S(=O)(=O)N([C@@H](C)CO)C[C@H]1C | n | n | n | x | x | x | x
COc1ccc(NC(=O)N(C)C[C@@H]2Oc3ccc(NC(=O)Nc4ccc(F)cc4)cc3CC(=O)N([C@H](C)CO)C[C@@H]2C)cc1 | n | n | n | x | x | x | x
OC[C@@H]1[C@@H](c2ccc(/C=C/c3ccccc3)cc2)[C@H]2CN(Cc3ccncc3)CCCCN12 | n | n | 97 | 105 | n | 46 | 102
